Reference: PubChem BioAssay

Assay: COS7 lysate on small-molecule microarray, probe aHis, 635 nm (AID 1123);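 note: z-score combines 667nm fluorescence intensity with signal-to-noise per printed compound spot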
Details: COS7 cell lysate, fluorescence, higher = more signal

Point of comparison: `CC(C)c1ccc(NN2C(C(O)C3CCCCC3)C=CC3C(=O)N(c4ccccc4)C(=O)C32)cc1` (stereo unspecified), composite z-score 1.78. Against it:
- CCOC(=O)C1=CC[C@@H](c2ccccc2)N(S(=O)(=O)c2ccc(C)cc2)[C@@H]1C#N — higher, 1.87
- C=CCN1C(=O)[C@]2(O[C@H](CCO)[C@@H]([Si](C)(C)c3ccc(OC)cc3)[C@@H]2C)c2cc(N3C(=O)c4ccccc4Oc4ccccc43)ccc21 — lower, 0.506
- C=CCOC(=O)[C@H]1[C@@H]2C(=O)O[C@@H](c3ccccc3)[C@@H](c3ccccc3)N2[C@@H](c2ccc(OCCOC(=O)[C@H]3C[C@H]4C(=O)NCC(=O)N4[C@H]3c3ccc(O)cc3)cc2)[C@]12C(=O)Nc1ccccc12 — lower, 1.67
- C=CCOC(=O)[C@H]1[C@@H]2C(=O)O[C@@H](c3ccccc3)[C@@H](c3ccccc3)N2[C@@H](c2ccc(OCCOC(=O)[C@@H]3C[C@@H]4C(=O)N[C@@H](Cc5ccccc5)C(=O)N4[C@@H]3c3ccc(O)cc3)cc2)[C@]12C(=O)Nc1ccc(I)cc12 — lower, 1.33
- CC(C)[Si](C#Cc1ccccc1)(O[C@H](c1ccccc1)c1cn(Cc2ccccc2)nn1)C(C)C — lower, 0.467
- O=C(NCCN1CCOCC1)[C@@H]1c2ccccc2C(=O)N(CC23CC4CC(CC(C4)C2)C3)[C@H]1c1ccc(CO)cc1 — higher, 2.17
- O=C1O[C@@H](c2ccccc2)[C@@H](c2ccccc2)N2[C@@H](c3ccccc3OCCO)[C@]3(C(=O)Nc4ccc(C#CC5(O)CCCCCC5)cc43)[C@@H](C(=O)N3CCCCCCC3)[C@H]12 — higher, 5.19
- CCOC(=O)C[C@H]1[C@H](OC(=O)c2ccc(-c3ccccc3)cc2)[C@@H](NC(=O)C2CCCCC2)c2cc(OCCCO)ccc2N1C(=O)Cc1ccc(OC)cc1 — lower, 0.405
- C=CCC(OC(C)=O)[C@@H]1[C@@H](N(Cc2cccc3ccccc23)C(=O)c2ccc(C)cc2)c2cc(OCCCO)ccc2N1C(=O)Cc1ccc2ccccc2c1 (stereo partly specified) — lower, 0.738
- COC(=O)C1(CC(C)C)C=C2C(=C(C)C(=O)C2C)CN1 (stereo unspecified) — lower, 1.63
- COC(=O)[C@@]1(Cc2ccc(F)cc2)[C@H]2c3cc(C(=O)N4CCCC4)n(C[C@H](O)CO)c3C[C@H]2CN1C(=O)c1ccccc1 — higher, 2.88
- COC(=O)C(CC#Cc1ccc2c(c1)[C@]1(C(=O)N2)[C@H](C(=O)NC[C@H](O)c2ccccc2)[C@H]2C(=O)O[C@H](c3ccccc3)[C@H](c3ccccc3)N2[C@@H]1c1ccc(O)cc1)C(=O)OC — lower, 0.84
- CN(C)C(=O)[C@]1(CCS(=O)(=O)c2ccccc2)N=C(c2ccc(OCCCO)cc2)O[C@@H]1c1ccccc1CN=[N+]=[N-] — higher, 2.78
- COc1ccc(C(=O)Nc2cccc(CN3C(=O)[C@]4(O[C@H](CC(=O)N(CCO)Cc5ccccc5)[C@@H]([Si](C)(C)c5ccc(OC)cc5)[C@@H]4C)c4ccccc43)c2)cc1 — lower, 1.51
- C=CCNC(=O)[C@@H]1[C@H]2C(=O)O[C@H](c3ccccc3)[C@H](c3ccccc3)N2[C@H](c2ccc(O)cc2)[C@@]12C(=O)N(C(=O)OCCOC)c1ccc(C#CCC(C(=O)OC)C(=O)OC)cc12 — lower, 1.33
- C=CCNC(=O)[C@H]1[C@@H]2C(=O)O[C@@H](c3ccccc3)[C@@H](c3ccccc3)N2[C@@H](c2ccc(OCCO)cc2)[C@]12C(=O)N(C(=O)OCCOC)c1ccc(C#CCNC(N)=O)cc12 — lower, 1.73
- COC(=O)[C@@]1(Cc2ccc(OC)cc2)[C@@H]2[C@@H](CC(=O)[C@H]2CC(=O)C(=O)N(C)C)CN1C(=O)c1ccccc1 — higher, 3.17
- CC(C)N1C(=O)[C@@]2(Cc3ccccc31)c1ccccc1C(=O)N(Cc1ccccc1C(F)(F)F)[C@H]2c1ccc(CO)cc1 — lower, -0.011
- COc1ccc(C#Cc2ccc3c(c2)[C@]2(C(=O)N3)[C@H](c3ccccc3OCCO)N3[C@H](c4ccccc4)[C@H](c4ccccc4)OC(=O)[C@H]3[C@@H]2C(=O)NC[C@H](O)c2ccccc2)cc1 — higher, 1.98
- O=C1O[C@H](c2ccccc2)[C@H](c2ccccc2)N2[C@H]1[C@@H](C(=O)O)[C@]1(C(=O)Nc3ccccc31)[C@H]2c1ccc(OCCO)cc1 — higher, 1.79
- Cc1ccc(S[C@]2(C(=O)NCCN3CCOCC3)CC(=O)N(C(C)C)[C@@H]2c2ccc(CO)cc2I)cc1 — lower, 1.19
- COc1ccc([Si](C)(C)[C@H]2[C@H](CC(=O)N(CCO)Cc3ccccc3)O[C@@]3(C(=O)N(c4ccccc4)c4ccccc43)[C@@H]2C)cc1 — lower, 0.66
- CN1C(=O)C2C=CC(C(O)c3ccc(I)cc3)N(N(c3ccccc3)c3ccccc3)C2C1=O (stereo unspecified) — lower, 0.307
- C=CCC(OC(C)=O)[C@@H]1[C@@H](N(Cc2ccc(-c3ccccc3)cc2)C(=O)Cc2ccc(OC)cc2)c2cc(OCCCO)ccc2N1C(=O)Cc1ccc(OC)cc1 (stereo partly specified) — lower, 0.248
- Cc1ccc(S[C@]2(C(=O)NC(C)C)CC(=O)N(Cc3ccccc3)[C@@H]2c2ccc(CO)cc2)cc1 — lower, -0.0367
- C=CCNC(=O)[C@H]1[C@@H]2C(=O)O[C@@H](c3ccccc3)[C@@H](c3ccccc3)N2[C@@H](c2ccc(OCCO)cc2)[C@]12C(=O)N(C(=O)OCCOC)c1ccc(C#CCC(C(=O)OC)C(=O)OC)cc12 — higher, 2.67
- CCCCCN1CC=CC23O[C@@H]4/C=C\CCCOC(=O)C4[C@H]2C(=O)N(CCO)[C@@H]3C1=O (stereo partly specified) — higher, 2.17
- CN1C2C=C(c3ccc(CO)cc3)C(C3C(=O)N(C(N)=O)C(=O)C32)C1C1CC1 (stereo unspecified) — lower, 0.151
- Cc1ccc(S(=O)(=O)N2[C@@H](c3ccccc3)C(C(=O)O)=C[C@H]2C(C)(C)C)cc1 — higher, 2.82
- C=C(C(=O)CC[C@@H](OC(=O)c1ccccc1-c1ccccc1C(=O)O)c1ccc(CO)o1)C(C)C — lower, 0.163
- COC(=O)[C@@]1(Cc2ccc(F)cc2)[C@@H]2C(=CC(=O)[C@H]2CC(=O)C(=O)N2CCCC2)CN1C(=O)c1ccccc1 — higher, 3.14
- COC(=O)C(CC#Cc1ccc2c(c1)[C@]1(C(=O)N2)[C@H](C(=O)N2CCCCCCC2)[C@H]2C(=O)O[C@H](c3ccccc3)[C@H](c3ccccc3)N2[C@@H]1c1ccc(OCCO)cc1)C(=O)OC — higher, 5.47
- C=CC[C@H](OC(=O)Nc1ccc(SC)cc1)c1ccc(O)c(F)c1 — lower, 0.596
- Cc1cccc([C@H]2C[C@H]3C(Br)=C[C@@]2(CO)C(=O)[C@]32CO2)c1 — lower, 0.182
- C=C(CCCC)C(=O)CC[C@H](OC(=O)c1ccccc1-c1ccccc1C(=O)O)c1cccc(OCCO)c1 — lower, 0.729
